Screen size: about 5,500 compounds; about 2,000 (36%) were called active. Inconclusive results (about 18%) are left out. Cut-off read from the data, not from the text of the source: active = normalized growth mostly below about 0.91 (no sharp cut-off); inconclusive = no clear call, values can overlap the other calls; inactive = mostly above about 0.92. The list shows a part of the results.
Assay: chemical genetic growth profiling, strain panel (AID 1159580);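 note: tested at 20 µM; growth read once vehicle control cultures reached saturation at 30 °C; 1 = growth at the plate median or of vehicle wells; lower values mean less growth of the strain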
Details: growth OD

Measured: normalized growth

CC(=O)Nc1ccccc1
inactive: S. cerevisiae deletion strains, locus YJR066W, strain TOR1, active compounds read low 0.911 | S. cerevisiae deletion strains, locus YJR075W, strain HOC1, active compounds read low 0.99 | S. cerevisiae deletion strains, locus YKL009W, strain mrt4, active compounds read low 0.97 | S. cerevisiae deletion strains, locus YKL068W, active compounds read low 0.99 | S. cerevisiae deletion strains, locus YKL085W, strain MDH1 (second series), active compounds read low 0.977 | S. cerevisiae deletion strains, locus YKL085W, strain MDH1, active compounds read low 0.977 | S. cerevisiae deletion strains, locus YKL160W, strain elf1, active compounds read low 0.985 | S. cerevisiae deletion strains, locus YKL190W, strain CNB1, active compounds read low 0.973 | S. cerevisiae deletion strains, locus YKR001C, strain vps1, active compounds read low 0.98 | S. cerevisiae deletion strains, locus YKR026C, strain gcn3, active compounds read low 0.927 | S. cerevisiae deletion strains, locus YKR091W, strain srl3, active compounds read low 0.95 | S. cerevisiae deletion strains, locus YLL001W, strain dnm1, active compounds read low 0.979 | S. cerevisiae deletion strains, locus YLL026W, active compounds read low 0.972 | S. cerevisiae deletion strains, locus YLL041C, strain sdh2, active compounds read low 0.985 | S. cerevisiae deletion strains, locus YLR027C, strain aat2, active compounds read low 0.961 | S. cerevisiae deletion strains, locus YLR039C, strain RIC1, active compounds read low 0.966 | S. cerevisiae deletion strains, locus YLR058C, strain SHM2, active compounds read low 0.972 | S. cerevisiae deletion strains, locus YLR102C, strain apc9, active compounds read low 0.983 | S. cerevisiae deletion strains, locus YLR113W, strain HOG1, active compounds read low 0.959 | S. cerevisiae deletion strains, locus YLR221C, strain rsa3, active compounds read low 0.967 | S. cerevisiae deletion strains, locus YLR258W, strain gsy2, active compounds read low 0.98 | S. cerevisiae deletion strains, locus YLR262C, strain YPT6 (second series), active compounds read low 0.976 | S. cerevisiae deletion strains, locus YLR262C, strain YPT6, active compounds read low 0.941 | S. cerevisiae deletion strains, locus YLR268W, strain sec22, active compounds read low 0.99 | S. cerevisiae deletion strains, locus YLR320W, strain mms22, active compounds read low 0.964 | S. cerevisiae deletion strains, locus YLR330W, strain CHS5, active compounds read low 0.996 | S. cerevisiae deletion strains, locus YLR342W, strain FKS1 (second series), active compounds read low 1.07 | S. cerevisiae deletion strains, locus YLR342W, strain FKS1, active compounds read low 0.954 | S. cerevisiae deletion strains, locus YLR357W, strain rsc2, active compounds read low 0.967 | S. cerevisiae deletion strains, locus YLR370C, strain arc18, active compounds read low 0.97 | S. cerevisiae deletion strains, locus YLR371W, strain rom2, active compounds read low 0.999 | S. cerevisiae deletion strains, locus YLR384C, strain iki3, active compounds read low 0.986 | S. cerevisiae deletion strains, locus YLR418C, strain cdc73, active compounds read low 1 | S. cerevisiae deletion strains, locus YML016C, strain PPZ1, active compounds read low 0.993 | S. cerevisiae deletion strains, locus YML032C, strain rad52, active compounds read low 0.992 | S. cerevisiae deletion strains, locus YML120C, strain ndi1, active compounds read low 0.967 | S. cerevisiae deletion strains, locus YML124C, strain tub3, active compounds read low 0.982 | S. cerevisiae deletion strains, locus YMR058W, strain fet3, active compounds read low 0.976 | S. cerevisiae deletion strains, locus YMR078C, strain ctf18, active compounds read low 0.982 | S. cerevisiae deletion strains, locus YMR125W, strain sto1, active compounds read low 0.944 | S. cerevisiae deletion strains, locus YMR129W, active compounds read low 0.984 | S. cerevisiae deletion strains, locus YMR205C, strain PFK2, active compounds read low 0.969 | S. cerevisiae deletion strains, locus YMR223W, strain ubp8, active compounds read low 0.985 | S. cerevisiae deletion strains, locus YMR231W, strain pep5, active compounds read low 0.986 | S. cerevisiae deletion strains, locus YMR263W, strain SAP30, active compounds read low 0.981 | S. cerevisiae deletion strains, locus YMR307W, strain GAS1, active compounds read low 1.07 | S. cerevisiae deletion strains, locus YNL067W, strain RPL9B, active compounds read low 0.964 | S. cerevisiae deletion strains, locus YNL071W, strain lat1, active compounds read low 0.976 | S. cerevisiae deletion strains, locus YNL183C, strain NPR1, active compounds read low 0.915 | S. cerevisiae deletion strains, locus YNL209W, strain ssb2, active compounds read low 0.975 | S. cerevisiae deletion strains, locus YNL233W, strain BNI4, active compounds read low 0.978 | S. cerevisiae deletion strains, locus YNL248C, strain rpa49, active compounds read low 0.969 | S. cerevisiae deletion strains, locus YNL250W, strain rad50, active compounds read low 0.97 | S. cerevisiae deletion strains, locus YNL271C, strain bni1, active compounds read low 0.995 | S. cerevisiae deletion strains, locus YNL298W, strain CLA4, active compounds read low 0.986 | S. cerevisiae deletion strains, locus YNL307C, strain MCK1, active compounds read low 0.987 | S. cerevisiae deletion strains, locus YNL322C, strain KRE1 (second series), active compounds read low 0.942 | S. cerevisiae deletion strains, locus YNR049C, strain mso1, active compounds read low 0.952 | S. cerevisiae deletion strains, locus YNR052C, strain pop2, active compounds read low 0.996 | S. cerevisiae deletion strains, locus YOL006C, strain TOP1, active compounds read low 0.928 | S. cerevisiae deletion strains, locus YOL012C, strain htz1 0.771 | S. cerevisiae deletion strains, locus YOL147C, strain pex11, active compounds read low 0.982 | S. cerevisiae deletion strains, locus YOR001W, strain rrp6, active compounds read low 0.979 | S. cerevisiae deletion strains, locus YOR061W, strain CKA2, active compounds read low 0.959 | S. cerevisiae deletion strains, locus YOR069W, strain VPS5, active compounds read low 0.994 | S. cerevisiae deletion strains, locus YOR070C, strain gyp1, active compounds read low 0.972 | S. cerevisiae deletion strains, locus YOR080W, strain dia2, active compounds read low 0.961 | S. cerevisiae deletion strains, locus YOR083W, strain WHI5, active compounds read low 0.965 | S. cerevisiae deletion strains, locus YOR106W, strain vam3, active compounds read low 0.956 | S. cerevisiae deletion strains, locus YOR136W, strain idh2, active compounds read low 0.988 | S. cerevisiae deletion strains, locus YOR144C, strain elg1, active compounds read low 0.987 | S. cerevisiae deletion strains, locus YOR184W, strain ser1, active compounds read low 0.981 | S. cerevisiae deletion strains, locus YOR231W, strain MKK1, active compounds read low 0.968 | S. cerevisiae deletion strains, locus YOR265W, strain rbl2, active compounds read low 0.973 | S. cerevisiae deletion strains, locus YOR270C, strain vph1, active compounds read low 0.927 | S. cerevisiae deletion strains, locus YOR290C, strain snf2, active compounds read low 0.971 | S. cerevisiae deletion strains, locus YOR316C, strain cot1, active compounds read low 0.978 | S. cerevisiae deletion strains, locus YPL051W, strain arl3, active compounds read low 0.982 | S. cerevisiae deletion strains, locus YPL055C, strain LGE1, active compounds read low 0.906 | S. cerevisiae deletion strains, locus YPL078C, strain atp4, active compounds read low 0.971 | S. cerevisiae deletion strains, locus YPL106C, strain sse1, active compounds read low 0.961 | S. cerevisiae deletion strains, locus YPL240C, strain hsp82, active compounds read low 0.994 | S. cerevisiae deletion strains, locus YPL256C, strain CLN2, active compounds read low 0.953 | S. cerevisiae deletion strains, locus YPR119W, strain clb2, active compounds read low 0.986 | S. cerevisiae deletion strains, locus YPR141C, strain kar3, active compounds read low 0.989 | S. cerevisiae deletion strains, locus YPR163C, strain tif3, active compounds read low 0.996 | S. cerevisiae deletion strains, locus YPR167C, strain met16, active compounds read low 0.994 | S. cerevisiae deletion strains, strain wtn01, active compounds read low 1 | S. cerevisiae strains, strain wild type, active compounds read low 0.982

From PubChem BioAssay AID1159580 (chemical genetic matrix, 2015)
